The results in this text go back to PubChem BioAssay (NCI).

The panel holds about 79,000 compounds, 15% with a hit somewhere; the sample as a whole holds those more often. A number with no mark means an inactive call. Calls of active or inactive are those of the source. Cut-off read from the data, not from the text of the source: active = growth inhibition above about 70%; inactive = the rest.

Assay [1] can be described thus: NCI Yeast Anticancer Drug Screen. Data for the rad50 strain (AID 155).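 Note: 0% = growth of vehicle-only cultures of the same strain.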 The settings on record: S. cerevisiae rad50 strain growth inhibition, stronger effect = higher value. In outline: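 Readout: growth inhibition relative to vehicle-treated cultures. Compound exposure was carried out in a genetically defined yeast strain deficient in DNA damage repair.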
Assay [2] can be described thus: NCI Yeast Anticancer Drug Screen. Data for the mec2-1 strain (AID 157). To be noted: S. cerevisiae mec2-1 strain, stronger effect = higher value. The method in brief:
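Mutant yeast (mec2-1) grown with compound; growth inhibition relative to vehicle control reported.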

The nature of assay [3]: NCI Yeast Anticancer Drug Screen. Data for the sgs1 mgt1 strain (AID 161).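 Note: 0% = growth of cultures given vehicle only.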 The settings on record: S. cerevisiae sgs1 mgt1 strain, stronger effect = higher value. The method in brief:
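Compounds are added to genetically altered yeast, and growth is compared with cultures given vehicle alone to give percent inhibition.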

Assay [4] can be described thus: NCI Yeast Anticancer Drug Screen. Data for the cln2 rad14 strain (AID 165).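 Note: 0% = growth equal to vehicle treated cultures.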 The settings on record: S. cerevisiae cln2 rad14 strain, stronger effect = higher value. The method in brief: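 Readout is yeast growth inhibition versus vehicle-treated controls, using a strain with cln2 and rad14 alterations exposed to compound.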
The nature of assay [5]: NCI Yeast Anticancer Drug Screen. Data for the bub3 strain (AID 167). The settings on record: S. cerevisiae bub3 mutant strain, stronger effect = higher value. The method in brief:
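Readout: yeast growth inhibition, expressed relative to vehicle-only wells. The test organism is a mutant strain from a panel with lesions in DNA repair or checkpoint genes.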

The nature of assay [6]: NCI Yeast Anticancer Drug Screen. Data for the mlh1 rad18 strain (AID 175). To be noted: S. cerevisiae mlh1 rad18 strain growth inhibition, stronger effect = higher value. The method in brief: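 Genetically defined yeast (DNA repair-deficient) exposed to compounds; growth inhibition determined relative to vehicle.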
Where [7] appears, read: at 5.0 µM (retest, dose inferred, filed as 0.5).
The mark [8] stands for this setting: at 50.0 µM (retest, dose inferred, filed as 5.0).

As for `COc1cccc(C2c3cc4c(cc3OC(O)C2C)OCO4)c1O` (configuration not stated), the growth inhibition in assay [1] (setting [7]) was -10%; in assay [1] (setting [8]) it was 8%; in assay [1] (at 50.0 µM), 13.6%; in assay [2] (setting [7]), -5%; in assay [2] (setting [8]), 23%; in assay [2] (at 50.0 µM) it was 11.5%. The growth inhibition was 1% in assay [3] (setting [7]); 24% in assay [3] (setting [8]); -6.55% in assay [3] (at 50.0 µM); 7% in assay [4] (setting [7]); 4% in assay [4] (setting [8]); 12.6% in assay [4] (at 50.0 µM). For the same compound, the growth inhibition in assay [5] (setting [7]) was -4%; in assay [5] (setting [8]), 27%; in assay [5] (at 50.0 µM) it was 34.1%; in assay [6] (setting [7]) it was -7%; in assay [6] (setting [8]), 30%; in assay [6] (at 50.0 µM), 58%.

With `O=C(Nn1c(=O)c(=O)oc2ccccc21)C(F)(F)F`, the growth inhibition was 0% in assay [1] (setting [7]); 90% (active) in assay [1] (setting [8]); 94.7% (active) in assay [1] (at 50.0 µM); 1% in assay [2] (setting [7]); 87% (active) in assay [2] (setting [8]); 69.4% in assay [2] (at 50.0 µM). Further, the growth inhibition is 17% in assay [3] (setting [7]); 88% (active) in assay [3] (setting [8]); 81.2% (active) in assay [3] (at 50.0 µM); 3% in assay [4] (setting [7]); 93% (active) in assay [4] (setting [8]); 94.2% (active) in assay [4] (at 50.0 µM). Besides, the growth inhibition in assay [5] (setting [7]) is 9%; in assay [5] (setting [8]) it was 95% (active); in assay [5] (at 50.0 µM) it was 90.9% (active); in assay [6] (setting [7]), 26%; in assay [6] (setting [8]), 97% (active); in assay [6] (at 50.0 µM) it was 97.4% (active).

Turning to `COc1cccc2c1OC(c1ccc(C#N)cc1)C([N+](=O)[O-])=C2` (configuration not stated), the growth inhibition in assay [1] (setting [7]) is 84% (active); in assay [1] (setting [8]), 97% (active); in assay [1] (at 50.0 µM), 86.2% (active); in assay [2] (setting [7]), 84% (active); in assay [2] (setting [8]) it was 98% (active); in assay [2] (at 50.0 µM), 90.8% (active). Besides, the growth inhibition in assay [3] (setting [7]) was 87% (active); in assay [3] (setting [8]), 98% (active); in assay [3] (at 50.0 µM), 87.2% (active); in assay [4] (setting [7]), 47%; in assay [4] (setting [8]), 97% (active); in assay [4] (at 50.0 µM) it was 89.8% (active). For the same compound, the growth inhibition in assay [5] (setting [7]) is 74% (active); in assay [5] (setting [8]), 98% (active); in assay [5] (at 50.0 µM) it was 89.8% (active); in assay [6] (setting [7]), 92% (active); in assay [6] (setting [8]) it was 98% (active); in assay [6] (at 50.0 µM), 83.5% (active).

Regarding `Cc1ccc(-c2oc(C=Nc3ccccc3)c([N+](=O)[O-])c2-c2ccc(C)cc2)cc1`, the growth inhibition in assay [1] (setting [7]) is 11%; in assay [1] (setting [8]), 72% (active); in assay [1] (at 50.0 µM), 73.3% (active); in assay [2] (setting [7]) it was 13%; in assay [2] (setting [8]) it was 70% (active); in assay [2] (at 50.0 µM), 64.5%. Moreover, the growth inhibition in assay [3] (setting [7]) is 26%; in assay [3] (setting [8]), 73% (active); in assay [3] (at 50.0 µM) it was 70.9% (active); in assay [4] (setting [7]), 36%; in assay [4] (setting [8]), 74% (active); in assay [4] (at 50.0 µM) it was 42.2%. Further, the growth inhibition in assay [5] (setting [7]) was 46%; in assay [5] (setting [8]), 95% (active); in assay [5] (at 50.0 µM), 41.7%; in assay [6] (setting [7]) it was 52%; in assay [6] (setting [8]), 91% (active); in assay [6] (at 50.0 µM), 75.8% (active).

For the compound `CCCCCCC(C)OC(=O)c1ccccc1C(=O)O` (configuration not stated), the growth inhibition was 7% in assay [1] (setting [7]); 17% in assay [1] (setting [8]); 11.5% in assay [1] (at 50.0 µM); -11% in assay [2] (setting [7]); 10% in assay [2] (setting [8]); 0.2% in assay [2] (at 50.0 µM). Further, the growth inhibition in assay [3] (setting [7]) is -6%; in assay [3] (setting [8]) it was 16%; in assay [3] (at 50.0 µM), 17.9%; in assay [4] (setting [7]), 6%; in assay [4] (setting [8]), 31%; in assay [4] (at 50.0 µM), 63.5%. For the same compound, the growth inhibition is -3% in assay [5] (setting [7]); 9% in assay [5] (setting [8]); 13.3% in assay [5] (at 50.0 µM); -13% in assay [6] (setting [7]); 12% in assay [6] (setting [8]); 14.8% in assay [6] (at 50.0 µM).

Turning to `Cc1ccc(C(OS(=O)(=O)c2ccc(C)cc2)C(F)(F)F)cc1` (configuration not stated), the growth inhibition in assay [1] (setting [7]) was -1%; in assay [1] (setting [8]), -2%; in assay [1] (at 50.0 µM), 62.6%; in assay [2] (setting [7]), -11%; in assay [2] (setting [8]) it was -1%; in assay [2] (at 50.0 µM), 52.5%. For the same compound, the growth inhibition in assay [3] (setting [7]) was -4%; in assay [3] (setting [8]) it was -13%; in assay [3] (at 50.0 µM), 72.9% (active); in assay [4] (setting [7]), 3%; in assay [4] (setting [8]), -2%; in assay [4] (at 50.0 µM) it was 15.1%. For the same compound, the growth inhibition in assay [5] (setting [7]) was 0%; in assay [5] (setting [8]), 37%; in assay [5] (at 50.0 µM) it was 1.7%; in assay [6] (setting [7]), 19%; in assay [6] (setting [8]), 2%; in assay [6] (at 50.0 µM), 66.2%.

Regarding `CS/C(=N\C(=S)N(C)C)N(c1ccccc1)c1nc(=[N+](C)C)ss1`, the growth inhibition in assay [1] (setting [7]) is 27%; in assay [1] (setting [8]), 98% (active); in assay [1] (at 50.0 µM), 98.5% (active); in assay [2] (setting [7]) it was 13%; in assay [2] (setting [8]) it was 67%; in assay [2] (at 50.0 µM) it was 99.5% (active). For the same compound, the growth inhibition is 38% in assay [3] (setting [7]); 98% (active) in assay [3] (setting [8]); 97.9% (active) in assay [3] (at 50.0 µM); 1% in assay [4] (setting [7]); 99% (active) in assay [4] (setting [8]); 86.1% (active) in assay [4] (at 50.0 µM). In addition, the growth inhibition in assay [5] (setting [7]) is 27%; in assay [5] (setting [8]), 97% (active); in assay [5] (at 50.0 µM), 98.8% (active); in assay [6] (setting [7]), 22%; in assay [6] (setting [8]) it was 98% (active); in assay [6] (at 50.0 µM) it was 98.7% (active).

Take `COC1OC(CBr)C(OC(C)=O)C(OC(C)=O)C1OC(C)=O` (configuration not stated): the growth inhibition was 7% in assay [1] (setting [7]); -3% in assay [1] (setting [8]); 5.9% in assay [1] (at 50.0 µM); 5% in assay [2] (setting [7]); 3% in assay [2] (setting [8]); 13.2% in assay [2] (at 50.0 µM). Also, the growth inhibition in assay [3] (setting [7]) is 8%; in assay [3] (setting [8]), 3%; in assay [3] (at 50.0 µM), -3.6%; in assay [4] (setting [7]) it was 5%; in assay [4] (setting [8]), 30%; in assay [4] (at 50.0 µM), 8.7%. Also, the growth inhibition in assay [5] (setting [7]) was 6%; in assay [5] (setting [8]), 3%; in assay [5] (at 50.0 µM) it was 82.3% (active); in assay [6] (setting [7]), -2%; in assay [6] (setting [8]) it was 2%; in assay [6] (at 50.0 µM), 18.9%.

In the case of `S=C1C(=Nc2ccccc2)N(c2ccccc2)/C(=N\c2cccc[n+]2Cc2ccccc2)N1c1ccccc1`, the growth inhibition was -17% in assay [1] (setting [7]); 89% (active) in assay [1] (setting [8]); 96.6% (active) in assay [1] (at 50.0 µM); -10% in assay [2] (setting [7]); 99% (active) in assay [2] (setting [8]); 97.9% (active) in assay [2] (at 50.0 µM). Besides, the growth inhibition in assay [3] (setting [7]) is -1%; in assay [3] (setting [8]) it was 72% (active); in assay [3] (at 50.0 µM), 98.7% (active); in assay [4] (setting [7]) it was -17%; in assay [4] (setting [8]), 48%; in assay [4] (at 50.0 µM), 94.5% (active). For the same compound, the growth inhibition in assay [5] (setting [7]) is -20%; in assay [5] (setting [8]), 85% (active); in assay [5] (at 50.0 µM) it was 98% (active); in assay [6] (setting [7]) it was -23%; in assay [6] (setting [8]) it was 96% (active); in assay [6] (at 50.0 µM) it was 98.2% (active).
